Measured values: PubChem BioAssay AID1456 (Vanderbilt High Throughput Screening Facility, 2008)
The campaign covered roughly 190,000 compounds. About 4,100 (2.2%) were called active.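 The calls were made as follows: active = thallium flux slope and its plate-corrected score both differing from the plate sample mean at a set confidence after two filtering rounds, in either direction; inactive = the rest.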 The full list was thinned out, with actives kept by preference.

Target: Solute carrier family 12 member 5 (Homo sapiens) (UniProt Q9H2X9)
Sequence (Q9H2X9 whole entry, looked up): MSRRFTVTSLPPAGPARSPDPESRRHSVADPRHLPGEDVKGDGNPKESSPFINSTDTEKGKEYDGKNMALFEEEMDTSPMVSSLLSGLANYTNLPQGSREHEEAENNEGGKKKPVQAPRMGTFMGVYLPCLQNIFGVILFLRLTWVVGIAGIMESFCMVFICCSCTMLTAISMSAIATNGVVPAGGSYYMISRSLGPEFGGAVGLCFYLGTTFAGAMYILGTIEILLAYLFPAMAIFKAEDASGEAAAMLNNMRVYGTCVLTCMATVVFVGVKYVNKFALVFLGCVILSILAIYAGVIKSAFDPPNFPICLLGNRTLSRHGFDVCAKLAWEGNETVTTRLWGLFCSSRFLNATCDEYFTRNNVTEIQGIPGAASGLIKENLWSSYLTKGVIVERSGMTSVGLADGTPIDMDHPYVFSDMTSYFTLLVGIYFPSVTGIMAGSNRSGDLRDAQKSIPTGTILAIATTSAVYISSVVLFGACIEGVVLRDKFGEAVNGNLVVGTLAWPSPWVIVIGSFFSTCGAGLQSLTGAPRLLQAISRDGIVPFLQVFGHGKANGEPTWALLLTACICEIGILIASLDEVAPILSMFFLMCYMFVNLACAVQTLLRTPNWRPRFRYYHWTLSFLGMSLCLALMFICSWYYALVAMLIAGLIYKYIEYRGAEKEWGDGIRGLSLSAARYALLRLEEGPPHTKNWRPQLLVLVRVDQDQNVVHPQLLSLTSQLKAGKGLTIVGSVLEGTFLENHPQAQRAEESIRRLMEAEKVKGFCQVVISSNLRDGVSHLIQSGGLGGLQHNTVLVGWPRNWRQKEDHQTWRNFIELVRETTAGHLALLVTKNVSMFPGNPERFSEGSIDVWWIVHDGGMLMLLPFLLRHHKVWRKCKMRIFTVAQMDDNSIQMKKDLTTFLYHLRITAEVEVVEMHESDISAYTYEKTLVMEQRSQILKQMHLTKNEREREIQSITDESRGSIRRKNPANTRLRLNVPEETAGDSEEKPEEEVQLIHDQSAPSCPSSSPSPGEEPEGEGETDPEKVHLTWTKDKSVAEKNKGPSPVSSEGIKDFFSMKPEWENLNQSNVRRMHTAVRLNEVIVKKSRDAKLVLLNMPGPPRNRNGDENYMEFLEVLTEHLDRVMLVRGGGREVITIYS
Experiment: KCC2 cotransporter modulators, thallium flux, primary screen, cell-based, HEK293 KCC2, FluoZin-2 fluorescence, MLSMR (AID 1456);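 also: slope of fluorescence scaled to starting intensity during 10 to 20 s after thallium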
Details: KCC2 cells, thallium flux FluoZin-2 fluorescence; at 10 µM

Row | Structure (SMILES) | B-score of Tl+ flux slope (higher = more flux/activation; lower = inhibition)
1 | Cn1c(CC2Sc3ccccc3NC2=O)nnc1SCC(=O)c1ccc(Cl)cc1 (stereo not drawn) | -2.19 (inactive)
2 | CCc1c(SCCC(=O)O)nc2ccccc2c1C | 3.44 (active)
3 | Brc1ccc(-c2n(-c3ccccn3)c3ccccc3[n+]2-c2ccccn2)cc1 | 1.55 (inactive)
4 | CC(O)c1nc2c(c(=O)n(C)c(=O)n2C)n1C (stereo not drawn) | 0.852 (inactive)
5 | COC(=O)c1sccc1NC(=O)c1cc(OC)c(OC)c(OC)c1 | -5.91 (active)
6 | Cc1ccc(N=Cc2c(O)cc(C)oc2=O)c(C)c1 | 1.91 (inactive)
7 | CN(C)S(=O)(=O)c1cccc(NC(=O)COC(=O)c2cc(=O)[nH]c(=O)[nH]2)c1 | -0.0283 (inactive)
8 | Cc1onc(-c2ccccc2)c1C(=O)NNC(=S)NC(=O)c1ccc(F)cc1 | 8.51 (active)
9 | CC1CN(c2nc(Nc3ccccc3)nc(N)c2[N+](=O)[O-])CC(C)O1 (stereo not drawn) | -0.457 (inactive)
10 | O=c1c(-c2ccc(Cl)cc2)[n+]([O-])c2ccccc2n1OCc1nc2ccccc2[nH]1 | 2.99 (inactive)
11 | O=C(CSc1ccc(-c2cccs2)nn1)Nc1ccccc1F | -2.89 (active)
12 | S=c1[nH]nc(-c2cc(-c3ccsc3)n[nH]2)n1-c1ccccc1 | -0.815 (inactive)
13 | Cc1ccc(C(=O)Nc2nc(N)n(-c3ccccc3)n2)cc1 | 0.00295 (inactive)
14 | Cc1[nH]n(-c2ccccc2)c(=O)c1N=Nc1ccccc1C(=O)N1CCCCC1 | 5.68 (active)
15 | Cc1ccccc1Nc1c(-c2ccccc2)nc2ncccn12 | -0.0089 (inactive)
16 | Cc1cccc(NC(=O)NC(=S)NC(=O)c2ccccc2)c1 | 16.4 (active)
17 | O=C(CCc1n[nH]c(=O)[nH]c1=O)N/N=C/c1ccc(Br)o1 | 0.0262 (inactive)
18 | Cc1cccc(NC(=O)/C(=C\c2ccco2)NC(=O)c2ccccc2)c1 | 0.0694 (inactive)
19 | CN(C)S(=O)(=O)c1cccc(C(=O)Nc2cccnc2)c1 | 0.857 (inactive)
20 | O=C(NNc1cc(Cl)cc(Cl)c1)c1c(F)cccc1Cl | -0.755 (inactive)
21 | CC(C)N1C(=O)C2C(C(=O)NC3CCCCC3)C3C=CC2(O3)C1C(=O)NC1CCCC1 (stereo not drawn) | -0.424 (inactive)
22 | COc1ccc(OCCC(=O)c2ccc(OC)cc2)cc1 | 0.534 (inactive)
23 | CCC(C)NC(=O)C1c2ccccc2Oc2ccccc21 (stereo not drawn) | 0.329 (inactive)
24 | C=CCNC(=S)N1CCc2[nH]c3ccccc3c2C1 | -0.783 (inactive)
25 | O=C(Cn1c(-c2ccc(Cl)cc2)noc1=O)N1CCN(c2ccccc2F)CC1 | -4.49 (active)

Row | Structure (SMILES) | B-score of Tl+ flux slope (higher = more flux/activation; lower = inhibition)
26 | Cc1ccc(-c2cc(C(=O)N3CCc4ccccc4C3)no2)cc1 | 0.312 (inactive)
27 | Cc1cc2[nH]ncc2cc1NC(=S)NC(=O)c1ccccc1 | 0.179 (inactive)
28 | CSC1=N/C(=C\c2ccc3c(c2)OCO3)C(=O)S1 | -0.302 (inactive)
29 | C=CCNC(=S)NNC(=O)c1ccc(Br)o1 | 0.645 (inactive)
30 | CCCc1cc(-c2n[nH]c(=S)n2Cc2ccccc2)cs1 | 4.54 (active)
31 | NCC(=O)c1cccc2ccc[n+]([O-])c12 | 1.34 (inactive)
32 | c1cncc(-c2nnc3n2C2(CCCCC2)Cc2ccccc2-3)c1 | 4.46 (active)
33 | CCCc1cc(-c2n[nH]c(=S)n2CC)c2ccccc2n1 | -0.942 (inactive)
34 | CCNC(=S)N1CCN(C(=O)c2ccco2)CC1 | 0.133 (inactive)
35 | CCCCN1Cc2c(nc3cc(-c4ccccc4)[nH]n3c2=O)C1=O | -0.758 (inactive)
36 | C=CCC(Nc1ccccc1)c1cccc(OC)c1OC (stereo not drawn) | -1.46 (inactive)
37 | O=C(NCc1ccc(F)cc1)C1CCC(CNc2c(N3CCOCC3)c(=O)c2=O)CC1 (stereo not drawn) | 1.21 (inactive)
38 | O=C(Nc1cc(C(F)(F)F)ccc1Cl)C(=O)N1CCCCC1 | 0.245 (inactive)
39 | COc1ccccc1NC(=O)c1cc(Cl)nc2ccccc12 | 0.201 (inactive)
40 | CC1CCCN(S(=O)(=O)c2ccc(C(=O)Nc3nnc(-c4ccncc4)o3)cc2)C1 (stereo not drawn) | -0.0172 (inactive)
41 | O=C(O)c1ccccc1C(=O)Nc1ccccc1[N+](=O)[O-] | -0.0678 (inactive)
42 | Cc1cccc(N=Nc2c(C)[nH]n(-c3ccccc3)c2=O)c1 | 0.0317 (inactive)
43 | Cc1ccc(/C=C/C(=O)O)cc1S(=O)(=O)N1CCC(Cc2ccccc2)CC1 | -2.01 (inactive)
44 | CCc1nc(NCCO)c(C#N)c2c1CCCC2 | -0.68 (inactive)
45 | C/C=C/C(=O)Nc1ccc(N2CCN(c3ccc(C(F)(F)F)cn3)CC2)nc1 | -0.115 (inactive)
46 | COC(=O)c1scc(C)c1NC(=O)CSc1ccc(Cl)cc1 | -1.21 (inactive)
47 | CNC(=S)N/N=C/c1ccc(N2CCOCC2)s1 | 1.59 (inactive)
48 | C/C(Cc1ccccc1)=N\NC(=O)CNC(=O)c1ccccc1Cl | -0.103 (inactive)
49 | Cc1ccc(OCC(=O)NNC(=S)NCc2ccccc2)cc1 | 9.51 (active)
50 | O=C(Nc1ccc(S(=O)(=O)Nc2nccs2)cc1)c1cc(-c2ccncc2)nc2ccccc12 | -0.477 (inactive)

Row | Structure (SMILES) | B-score of Tl+ flux slope (higher = more flux/activation; lower = inhibition)
51 | N#Cc1ccc(C(=O)Nc2nc(-c3cccs3)c(C(=O)C(F)(F)F)s2)cc1 | -2.57 (active)
52 | Cc1ccccc1-c1nc(C#N)c(NCc2ccco2)o1 | -0.237 (inactive)
53 | CCn1c(SCC(=O)c2ccc3ccccc3c2)nnc1-c1cccs1 | -5.11 (active)
54 | CCC(O)CNc1nc(-n2nc(C)cc2C)nc2sc3c(c12)CC(C)(C)OC3 (stereo not drawn) | -1.67 (inactive)
55 | O=C(Oc1cccnc1)c1cc2ccccc2oc1=O | 0.0371 (inactive)
56 | COc1ccc2[nH]c(=O)c(CNc3ccc(C)c(C)c3)cc2c1 | 0.158 (inactive)
57 | O=S(=O)(NC(=S)Nc1ccccc1)c1ccc(F)cc1 | 0.866 (inactive)
58 | CCO[C@H]1OC(C(=O)NCc2ccccc2)=C[C@@H](c2coc3ccccc3c2=O)[C@@H]1CCCO | -2.75 (active)
59 | Cc1ccc(C(=O)N/C(=C\c2ccco2)C(=O)NC2CCS(=O)(=O)C2)cc1 (stereo not drawn) | -1.21 (inactive)
60 | Cc1ccc(C(=O)NC(=S)NCc2cccnc2)cc1 | 1.21 (inactive)
61 | CCOC(=O)C1=C(N)N2C(=O)C(C)SC2=C(C(=O)OCC)C1c1cc(OC)c(OC)c(OC)c1 (stereo not drawn) | -0.308 (inactive)
62 | Cn1cccc1C(C#N)c1ccccc1C#N (stereo not drawn) | 1.43 (inactive)
63 | COc1cc(OC)c(OC)cc1/C=N/Nc1ncnc2c1[nH]c1ccc(C)cc12 | -1.07 (inactive)
64 | CCN(CC)S(=O)(=O)c1cccc(C(=O)Nc2ccccc2)c1 | 0.179 (inactive)
65 | COC(=O)CSc1nc(C2CC2)nc2ccccc12 | -0.171 (inactive)
66 | O=C1COc2ccc(C(=O)COC(=O)c3cccnc3Cl)cc2N1 | -0.384 (inactive)
67 | Cc1ccc(NC(=S)NC(=O)c2ccc(-c3ccccc3)cc2)cc1 | 1.16 (inactive)
68 | CCC(C(=O)OCC(=O)Nc1ccc(C(=O)Nc2ccc(OC)cc2)cc1)c1ccccc1 (stereo not drawn) | -0.012 (inactive)
69 | CCC(=O)NNc1cc(=O)c2c(=O)n(C)c(=O)n(C)c2[nH]1 | 1.26 (inactive)
70 | O=[N+]([O-])c1ccc(N=Cc2c(O)ccc3ccccc23)cc1 | -0.766 (inactive)
71 | O=C(NCCCn1ccnc1)C(=O)NCC1OCCN1S(=O)(=O)c1cc(F)ccc1F (stereo not drawn) | -0.0662 (inactive)
72 | Cc1oc2nc(SCC(=O)Nc3ccc(S(N)(=O)=O)cc3)nc(NC(=O)c3ccccc3)c2c1C | 6.29 (active)
73 | CC(=O)Nc1nc(C)c(-c2csc(Nc3ccc(S(N)(=O)=O)cc3)n2)s1 | 0.404 (inactive)
74 | O=C1N(c2ccccc2)C(=Nc2ccccc2)SC12CC2 | -0.447 (inactive)
75 | Cc1ccc(N(C(=O)c2sc(C)nc2C)C(C(=O)NC(C)(C)C)c2ccncc2)cc1 (stereo not drawn) | 0.0067 (inactive)

Row | Structure (SMILES) | B-score of Tl+ flux slope (higher = more flux/activation; lower = inhibition)
76 | FC(F)Oc1ccccc1NC(=S)Nc1cccc(Cl)c1Cl | 6.89 (active)
77 | CC(=O)Nc1ccc(S(=O)(=O)NC2(C(F)(F)F)C(=O)NC(C)=C2C#N)cc1 (stereo not drawn) | -0.983 (inactive)
78 | CC(C)(C)Cc1nnc(NC(=O)c2cc(-c3ccccc3)nc3ccccc23)s1 | 0.0714 (inactive)
79 | O=C(COC(=O)CNC(=O)c1ccco1)Nc1ccc(F)cc1 | 0.652 (inactive)
80 | CN1CCN(c2ccc(CNS(=O)(=O)c3cccc(F)c3)cc2)CC1 | -0.58 (inactive)
81 | N#C/C(=C\N1CCOCC1)S(=O)(=O)c1ccc(Cl)cc1 | -0.211 (inactive)
82 | O=c1c(-c2ccc3c(c2)OCCO3)c(C(F)(F)F)oc2cc(O)cc(O)c12 | -2.89 (active)
83 | COc1cccc(NC(=S)NCc2ccccn2)c1 | -0.247 (inactive)
84 | CCOCCn1c(-c2ccccc2)nc2ccccc21 | 0.025 (inactive)
85 | O=C(Nc1ccn(Cc2ccc(F)cc2)n1)c1ccncc1 | -1.12 (inactive)
86 | Cc1nc(Cl)c(C#N)c2c1CCCC2 | -1.49 (inactive)
87 | S=c1nccc(-c2cc(Cl)sc2Cl)[nH]1 | 7.16 (active)
88 | NC(=O)N1CCc2ccccc21 | 0.799 (inactive)
89 | CC(C)(C)NC(=O)NC(=O)COC(=O)Cc1ccc(Cl)cc1Cl | 0.383 (inactive)
90 | COc1ccc(/C=C/C(=O)c2cc(Br)ccc(=O)c2O)cc1 | 22.3 (active)
91 | NNC(=O)c1oc2nc(-c3ccccc3)cc(-c3ccco3)c2c1N | 0.0896 (inactive)
92 | CC1(C)Cc2ccccc2-c2nnc(-c3cccc(O)c3)n21 | -0.616 (inactive)
93 | CC(=O)Nc1ccc(C(=O)/C=C/c2ccc[nH]2)cc1 | 0.0206 (inactive)
94 | O=C(CCl)Nc1cccc(CP(=O)(c2ccccc2)c2ccccc2)c1 | -0.0445 (inactive)
95 | C=CCn1c(=S)sc2c(=O)[nH]c(C)nc21 | -0.647 (inactive)
96 | COC(=O)c1ccccc1N=Nc1c(C)[nH][nH]c1=O | 0.855 (inactive)
97 | O=C(CSc1cccc2cccnc12)N/N=C/c1cccnc1 | 30.2 (active)
98 | O=C(O)CCC(=O)Nc1nc2ccc([N+](=O)[O-])cc2s1 | -0.905 (inactive)
